TWEAK Fn14 block – inhibitors of TWEAK-Fn14 signaling, primary screen, luciferase reporter cells, uHTS | TWEAK-stimulated Fn14 reporter cells, luciferase luminescence, 8 h | inhibition, % at 10 µM | 360,000 tested, 2% active | AID 1159606, 2016; in the data active = inhibition above about 50%
LGR2 inh – inhibitors of bursicon-induced LGR2 CRE-luciferase signal, primary screen, cell-based, HEK293, CRE-luciferase reporter, bursicon stimulation; AID 720647, 2013; 380,000 tested, 0.35% active; inhibition, % at 9.99 µM; Drosophila bursicon receptor LGR2 (rickets); bursicon-stimulated, 4 h;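 active = drop in luminescence signal, shown as inhibition above about 50% in the replicate tests, limit read from the data, passing the limit was not always enough; inconclusive = probably only some replicates passing the limit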;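 note: agonist challenge used bursicon conditioned medium at about half maximal strength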
EBV LMP1 NFkB – EBV LMP1-driven NF-kappaB luciferase reporter inhibitors, primary screen, cell-based, luminescence, single point; LMP1-induced NF-kappaB luciferase reporter cells; inhibition, % at 12.5 µM; 350,000 tested, 0.69% active; in the data active = inhibition above about 41%; inconclusive = no clear call, values can overlap the other calls
EWS-Fli inh – EWS/Fli-driven NR0B1 reporter inhibitors, primary screen, A673 cells, NR0B1 luciferase, luminescence, MLPCN library; viability-normalised; inhibition, % at 12.6 µM; 350,000 tested, 0.67% active; AID 651661, 2012;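 active = mean inhibition of at least 50% after viability correction, with every replicate also passing that limit; inconclusive = mean reaches 50% but only one of two replicates passes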;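 note: firefly luciferase signal divided by Alamar Blue viability fluorescence both relative to DMSO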
TROY NFkB inh – inhibitors of TROY-driven NF-kB signaling, primary screen, Q293 LMP1-TROYcd cells, NF-kB luciferase, uHTS. 360,000 tested, 0.98% active. Q293 LMP1-TROYcd NF-kB luciferase reporter, 4 h. inhibition, % at 10 µM;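 active = compounds whose plate-normalised and pattern-corrected inhibition of the luciferase reporter signal at the single screening dose is 50% or more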
Large screens that a line does not name were inactive. The list is not random: actives were taken first. Their share in the collection is about 2.5%.

CCNC(=O)[C@@H]1[C@@H](CO)[C@@H]2Cn3c(ccc(-c4cccc(F)c4)c3=O)[C@H]1N2C(=O)c1ccccn1	none (no result: TWEAK Fn14 block, EBV LMP1 NFkB, TROY NFkB inh)
CCS(=O)(=O)c1ncc(Cl)c(C(=O)Nc2ccc(S(=O)(=O)N3CCC(C)CC3)cc2)n1	TWEAK Fn14 block 95, TROY NFkB inh 85 (no result: EWS-Fli inh)
O=C(CSc1nnc(-c2ccncc2)o1)Nc1cc(F)ccc1F	none
CCCCN1CNC(=S)N(CCc2ccccc2)C1	none
Cc1ccc(COc2ccccc2-c2cc(C(=O)N/N=C/c3cccnc3)[nH]n2)cc1	EWS-Fli inh 58
O=S1(=O)c2ccc(Br)cc2N2CC[C@H](C2)N1Cc1ccc(Cl)cc1	EWS-Fli inh 66.2
CNC(=S)Nc1ccc(Br)cc1	TROY NFkB inh 61 (no result: EWS-Fli inh)
Cc1noc(C)c1NC(=O)Nc1ccc2c(c1)C(=O)N([C@H](C)CO)C[C@@H](C)[C@H](CN(C)Cc1ccc(C(=O)Nc3ccccc3N)cc1)O2	none (no result: TWEAK Fn14 block, EBV LMP1 NFkB, EWS-Fli inh, TROY NFkB inh)
O=C(N/N=C/c1ccc[nH]1)c1ccc(O)cc1	none
COc1cccc(C2c3cc4c(cc3OC(NNC(N)=O)C2C)OCO4)c1O (stereo not given)	none
O=C(Nc1ccc(Cl)cc1)Nc1nnc(CSc2ccc(Cl)cc2)s1	TWEAK Fn14 block 64
Cc1cc(N2CCOCC2)ccc1/C=C1\SC(=O)N(C(C)C)C1=O	none (no result: LGR2 inh, EWS-Fli inh)
Cc1cccc(N2C(=O)c3cccc4c(N5CCCCC5)c([N+](=O)[O-])cc(c34)C2=O)c1C	none (no result: EWS-Fli inh)
CCn1cc(C(c2ccccc2)C(C(C)=O)[N+](=O)[O-])c2ccccc21 (stereo not given)	none
O=[N+]([O-])c1ccc(Nc2ccccc2)c2nonc12	none
Cc1ccc(NC(=O)Nc2nnc(-c3ccncc3)s2)cc1C	TWEAK Fn14 block 82, LGR2 inh inconclusive
Cc1cc(NC(=O)CSc2cn(CCNC(=O)c3ccc(Cl)cc3)c3ccccc23)no1	TWEAK Fn14 block 66.9, TROY NFkB inh 70.7
Cc1ccccc1Nc1nnc(SCC2CCCCO2)s1 (stereo not given)	none
CCN1CCN(Cc2ccc(NC(=O)c3cc(NC(=O)c4nccnc4N)cc(OC)c3)cc2C(F)(F)F)CC1	none
Cc1ccc(NC2=C/C(=N\S(=O)(=O)c3cccs3)c3ccccc3C2=O)c(C)c1	TWEAK Fn14 block 94.8, EBV LMP1 NFkB 95.0, TROY NFkB inh 69.2 (no result: LGR2 inh, EWS-Fli inh)
O=C(C[C@@H]1C[C@@H]2c3cc(NC(=O)Cc4ccncc4)ccc3O[C@@H]2[C@@H](CO)O1)NCCN1CCCCC1	none (no result: TWEAK Fn14 block, EBV LMP1 NFkB, TROY NFkB inh)
C/C(=N\NC(=O)C1(C)CC1(Br)Br)c1cccc(NC(=O)c2ccc(C)o2)c1 (stereo not given)	TWEAK Fn14 block 55.7 (no result: EWS-Fli inh)
O=C(C[C@H]1CC[C@H](NC(=O)Nc2ccccc2)[C@@H](CO)O1)NCc1ccccn1	none (no result: TWEAK Fn14 block, EBV LMP1 NFkB, TROY NFkB inh)
O=C(O)c1cccc(N2C(=O)/C(=C/c3ccc([N+](=O)[O-])cc3)C=C2c2ccccc2)c1	TWEAK Fn14 block 52, LGR2 inh inconclusive
Cc1ccc(-c2nc(-c3ccncc3)no2)cc1	none
COc1ccc(OC)c(-c2cc(-c3cccnc3)nc(N)c2C#N)c1	EWS-Fli inh 56
O=C(Nc1nc(-c2ccc(F)cc2)cs1)C1CCN(C(=O)c2ccc(F)cc2)CC1	TWEAK Fn14 block 57
Cc1ccsc1/C=N/NC(=O)c1ccc2c(c1)OCCO2	TWEAK Fn14 block 70, LGR2 inh inconclusive, EBV LMP1 NFkB 59
C=C(C)[C@@H]1C2=CC(C(=O)OC)=C(C[C@H](C(=C)C)[C@H]3O[C@H]3C3=C[C@H]1OC3=O)O2	TWEAK Fn14 block 72, EWS-Fli inh 57 (no result: LGR2 inh, EBV LMP1 NFkB)
O=C(Cc1ccccc1F)Nc1nc(-c2ccc(F)cc2)cs1	TWEAK Fn14 block 52, TROY NFkB inh 58
Cc1ccc(S(=O)(=O)N(CC(=O)Nc2ccc(F)cc2)C(=O)N2CCN(C)CC2)cc1	none
CC(=O)N1CCCCN2[C@@H](CO)[C@H](c3ccc(-c4cccc(C)c4)cc3)[C@@H]2C1	none (no result: TWEAK Fn14 block, EBV LMP1 NFkB, TROY NFkB inh)
S=C(Nc1ccc(Cl)c(Cl)c1)NC1CCCCC1	TWEAK Fn14 block 62.5
Cc1ccc(S(=O)(=O)N(C)C[C@@H]2Oc3c(NC(=O)c4nc5ccccc5s4)cccc3C(=O)N([C@H](C)CO)C[C@H]2C)cc1	none (no result: TWEAK Fn14 block, EBV LMP1 NFkB, TROY NFkB inh)
COc1ccc(CNC(=O)C[C@H]2C[C@@H]3c4cc(NC(=O)CC5CC5)ccc4O[C@@H]3[C@@H](CO)O2)cc1	none (no result: TWEAK Fn14 block, EBV LMP1 NFkB, TROY NFkB inh)
Cn1c(-c2ccccc2)cc2onc(-c3ccccc3)c2c1=O	TWEAK Fn14 block 90.8, LGR2 inh 94.0, EWS-Fli inh 80.7, TROY NFkB inh 72.7
O=C(N/N=C/c1c(Cl)cccc1Cl)c1n[nH]c2c1CCCC2	none
N=P(N1CCOCC1)(N1CCOCC1)C12CC3CC(CC(C3)C1)C2	TWEAK Fn14 block 81 (no result: LGR2 inh, EWS-Fli inh, TROY NFkB inh)
Clc1ccccc1-c1nc2ccccc2c2nc3ccccc3n12	TROY NFkB inh 57.1 (no result: EWS-Fli inh)
COCC(=O)N(C[C@@H]1N[C@@H](CO)[C@H]1c1ccc(C2=CCCC2)cc1)C(C)C	none (no result: TWEAK Fn14 block, EBV LMP1 NFkB, TROY NFkB inh)
C[C@@H]1CN([C@@H](C)CO)C(=O)c2cc(NC(=O)C3CCCCC3)ccc2O[C@@H](C)CCCCO[C@H]1CN(C)C(=O)Nc1ccccc1	none (no result: TWEAK Fn14 block, EBV LMP1 NFkB, TROY NFkB inh)
CCc1c(C)nc2ccc(Br)cc2c1SCCC#N	TWEAK Fn14 block 79.5
O=C(O)c1ccc(N/N=C/c2ccncc2)cc1	none
Cc1ccc(/C=C2\SC(=S)N(CCCC(=O)Nc3ccccc3C(=O)O)C2=O)cc1	TWEAK Fn14 block 84, TROY NFkB inh 83
CCOC(=O)c1sc(NC(=O)c2ccc(S(=O)(=O)N3CCCCCC3)cc2)nc1-c1ccccc1	TWEAK Fn14 block 77 (no result: LGR2 inh)
Cc1ccc2nc(-c3ccccc3)oc(=O)c2c1	TWEAK Fn14 block 107.8
CCOC(=O)c1cccc(NC(=O)c2ccc(N(C)C)cc2)c1	EWS-Fli inh 76
CC(C)NC(=O)N(C)C[C@@H]1Oc2ncc(-c3ccccc3F)cc2C(=O)N([C@H](C)CO)C[C@@H]1C	none (no result: TWEAK Fn14 block, EBV LMP1 NFkB, TROY NFkB inh)
C[C@H](CO)N1C[C@H](C)[C@H](CN(C)C(=O)Nc2ccc(F)cc2)OCCCC[C@H](C)Oc2ccc(NC(=O)C3CCCCC3)cc2C1=O	LGR2 inh 83 (no result: TWEAK Fn14 block, EBV LMP1 NFkB, TROY NFkB inh)
CCOC(=O)c1c(C)[nH]c(C2=NNC(=Nc3ccccc3OC)SC2)c1C	TWEAK Fn14 block 51.2
CCN1CCN(Cc2ccc(NC(=O)c3ccc(C)c(NC(=O)c4cc(-c5ccc(Br)cc5)n[nH]4)c3)cc2C(F)(F)F)CC1	EBV LMP1 NFkB 44, EWS-Fli inh 54
